Screening data as filed in PubChem BioAssay.
KB-V1 cytotox = kills drug-selected multidrug resistant KB-V1 cells | actives 3.4% (n = 400,000) | Potency, µM (doses to about 46.1 µM), hits mostly cytotoxic | KB-V1 MDR cells viability, CellTiter-Glo, 72 h; further: on the % scale 0 is the no-effect control and ±100 the full control effect; nearly all actives have a fitted effect of over 60% in size
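KB-V1 MDR subline cells in DMEM (phenol-red free, 10% FBS) exposed to compounds in qHTS concentration series for 72 h at 37 degrees C. Viability read by CellTiter-Glo luminescence; concentration-effect curves fitted after normalization and correction.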
HT1080NT lethal = kills 2HG-producing HT-1080-NT fibrosarcoma cells; AID 686970; Potency, µM (series often up to 46.1 µM), for the others: top-dose activity, negative = less viability, most hits filed as cytotoxic; HT-1080-NT fibrosarcoma viability, CellTiter-Glo ATP luminescence, 48 h; actives 1.6% (n = 360,000);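 further: NT is the 2HG producing partner of a matched IDH1 knockdown line; 0% = DMSO-treated cells and -100% = media-only wells without cells; nearly all actives have a fitted effect of over 55% in size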
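Read-out is CellTiter-Glo luminescence after 10 minutes at room temperature, following 48 hours' compound treatment of HT-1080-NT cells (750 cells/well, RPMI, 5% FBS, 37 degrees C).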
ATXN viability = viability counter-screen for ATXN expression inhibitors. S2 cells (HEK-293 line with an ATXN2-luciferase reporter) viability, CellTiter-Fluor protease fluorescence, 24 h. Potency, µM (series often up to 56.7 µM), usual class: cytotoxic. actives 0.49% (n = 400,000); further: nearly all actives have a fitted effect of over 40% in size
KB-3-1 cytotox = kills parental KB-3-1 adenocarcinoma cells; Potency, µM (doses to about 46.1 µM), actives largely listed as cytotoxic; actives 1.4% (n = 400,000); KB-3-1 viability, CellTiter-Glo ATP luminescence, 72 h; AID 1347075; further: on the % scale 0 is the no-effect control and ±100 the full control effect; nearly all actives have a fitted effect of over 60% in size
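KB-3-1 cells, DMEM (no phenol red) + 10% FBS; compound by pin transfer, 72 h, 37 °C. Readout: CellTiter-Glo luminescence after 10 min. Data normalized, curve-fitted.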
ATXN2 expr inh = reduces ATXN2 reporter expression in HEK-293 cells; AID 1745845; Potency, µM (series often up to 57 µM), inactives show at the highest dose activity change, negative = inhibition, actives largely listed as inhibitors; HEK-293 ATXN2-luciferase reporter, luminescence, 24 h; actives 0.72% (n = 360,000); further: on the % scale 0 is the no-effect control and ±100 the full control effect; nearly all actives have a fitted effect of over 55% in size
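ATXN2-luciferase reporter cells (luciferase flanked by upstream and downstream ATXN2 gene portions) were treated 24 h at 37 °C with compounds at up to 57 uM. SteadyGlo luminescence gave expression; GF-AFC fluorescence gave viability.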
HT1080 IDH1KD tx = toxicity to HT-1080 IDH1 knockdown cells (counter line) | actives 2% (n = 360,000) | AID 686971 | Potency, µM (titrated, usually from 46.1 µM), without a hit: at the top dose activity, negative = toxicity, usual class: cytotoxic | HT-1080 IDH1 knockdown viability, ATP luminescence, 48 h;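 further: 0% = DMSO wells and -100% = cell-free medium wells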
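After a 2 h attachment period, IDH1KD HT-1080 cells took pin-transferred compound for 48 h at 37 °C; ATP-based luminescence after 10 min room-temperature reagent incubation reported viability.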
The depositor's hits bear a star; i = inactive; ? = inconclusive; nt = no result shown; [ ] = another dose, or the depositor's remark. Only some compounds are listed: those with a hit (about 6.2% of all), similar ones and a draw of the others. The call rests on the fitted dose curve; in most records, active means well fitted curve in the direction sought with a large enough effect; inconclusive means small, poorly fitted or top-dose-only effect, or another doubt; inactive means no such curve, though single readings can be large; an effect the other way counts as inactive or inconclusive. Potency means the concentration at half of the fitted maximal effect.

SMILES	KB-V1 cytotox	HT1080NT lethal	ATXN viability	KB-3-1 cytotox	ATXN2 expr inh	HT1080 IDH1KD tx
COc1cc2[nH]c(=O)n(CCCCCC(=O)N3CCN(c4ccc(Cl)cc4)CC3)c(=O)c2cc1OC	i	nt	i	i	-13%	nt
CC1=CC(C)(C)N(S(=O)(=O)c2ccc(C)cc2)c2cc(C)ccc21	6.5µM*	1µM*	i	3.7µM*	-10%	1.3µM*
Cc1cc(C(=O)CN2C(=O)C(=O)N(Cc3ccco3)C2=O)c(C)n1CCc1ccccc1	16µM*	?	?	?	-3%	?
CC(C)N1CCC(N2CCN(Cc3ccc(-c4ccc(Cl)cc4)o3)CC2CCO)CC1 (centres undefined)	i	16µM*	i	?	-5%	21µM*
O=C(Nc1ccon1)c1ccc(OC2CCCC2)cc1	18µM*	0%	i	i	99%	-2%
COc1ccc(CCN2C(=S)NC3CC2(C)Oc2ccc([N+](=O)[O-])cc23)cc1OC (centres undefined)	6.5µM*	-14%	i	i	-10%	?
COc1ccc(NC2CCCN(C(=O)COc3ccc(Cl)cc3C)C2)cc1OC (centres undefined)	7.3µM*	-4%	i	i	-11%	-2%
COc1ccc(C(=O)C(OC(=O)c2ccc(C)c(NC(C)=O)c2)c2ccccc2)cc1 (centres undefined)	i	-13%	i	i	25%	-7%
Cc1cc(S(=O)(=O)N2CCN(c3ccccc3C)CC2)ccc1F	i	-6%	i	i	-10%	-24%
O=C(Nc1nc2n(n1)C(c1ccccc1)C=C(c1ccccc1)N2)c1ccc(Cl)c([N+](=O)[O-])c1 (centres undefined)	i	nt	i	i	-30%	nt
CCCCCCC(=O)N(O)C1CC(=O)N(c2ccc(F)cc2)C1=O (centres undefined)	i	16µM*	?	i	2%	?
CC(O)(COc1ccccc1)c1ccc2c(c1)CN(Cc1cccc3cccnc13)CCO2 (centres undefined)	nt	nt	i	nt	nt	nt
CCN1C[C@H](C)n2c(c(O)c3c(=O)n(Cc4ccc(F)c(Cl)c4)nc(C(=O)NC)c32)C1=O	nt	nt	nt	nt	-4%	nt
CCN(CC)S(=O)(=O)c1ccc(Cl)c(C(=O)Nc2ccc(Cl)cc2[N+](=O)[O-])c1	4.1µM*	-3%	?	i	0%	0%
O=c1cc(-c2ccccc2)[nH]n1-c1nc2ccccc2[nH]1	?	11µM*	?	?	?	13µM*
CCc1nc2ccccc2c(C(=O)Oc2cccc3cccnc23)c1C	?	-9%	i	i	11%	-23%
Cc1cccn2c(=O)c(C(=O)NCc3ccc(F)cc3)c(O)nc12	i	nt	i	i	7%	nt
CCCCC(C)Sc1nc2c([nH]1)c(=S)n(C)c(=O)n2C (centres undefined)	4.1µM*	8%	?	?	-28%	?
CCCCN1CC(O)=C(c2nc(-c3ccc(Cl)cc3)cs2)C1=N	i	0%	?	i	?	5%
COc1ccc(-n2nc3c(c2NC(=O)CCl)CSC3)cc1	?	21µM*	?	23µM*	-28%	7.3µM*
CCOC(=O)Cn1c(=O)oc2cc(S(=O)(=O)N3CCN(c4ccccc4F)CC3)ccc21	i	nt	i	i	-11%	nt
O=C(NC1CCCC1)c1ccc(CS(=O)(=O)Cc2ccccc2F)o1	i	1%	i	i	nt	0%
CC(=O)NC(c1ccc(C)cc1)c1cc([N+](=O)[O-])c2cccnc2c1O (centres undefined)	?	?	i	?	?	?
COc1cc(NC(=O)c2sc3nc4n(c(=O)c3c2C)CCCCC4)cc(OC)c1OC	i	nt	nt	i	nt	nt
Cc1cccc(N(CC(=O)NCCSc2ccc(Cl)cc2)S(C)(=O)=O)c1C	i	nt	i	i	-18%	nt
SMILES	KB-V1 cytotox	HT1080NT lethal	ATXN viability	KB-3-1 cytotox	ATXN2 expr inh	HT1080 IDH1KD tx
Cn1c2ccccc2c2c(C(=O)O)cn(C3CCCC3)c(=O)c21	i	-11%	i	i	-20%	4%
CCC(=O)c1ccc(OCC(=O)N(Cc2nnc(-c3ccccc3Cl)o2)C2CC2)cc1	?	0%	i	i	-4%	0%
Cc1ccc(NC(=O)C(OC(=O)c2ccc(C=O)cc2)c2ccccc2)cc1Cl (centres undefined)	i	?	i	i	-1%	23µM*
Cc1ccc(OCc2nnc(SCc3ccc(C#N)cc3)n2-c2ccc(C)cc2)cc1	i	?	i	i	-24%	11µM*
Nc1nc(Cl)cc(N2CCC(c3cc(-c4ccc(Cl)cc4)n[nH]3)CC2)n1	15µM*	22µM*	?	?	25µM*	11µM*
O=C1Nc2ccccc2/C1=C/c1ccc([N+](=O)[O-])cc1	i	-1%	i	i	0%	4%
COc1cc(O)ccc1-c1nc2cc(C)ccn2c1Nc1ccccc1C	?	nt	nt	i	?	nt
CCn1c2ccccc2c2cc(NC(=O)CNCc3ccccc3OC)ccc21	?	3.7µM*	?	?	?	6.5µM*
C/C(=N\NC(=O)C(=O)Nc1cc(Cl)ccc1Cl)c1ccncc1	i	5%	i	i	-12%	1%
Cc1cc(C)cc(-n2ncc3c2CCCC3NC(=O)c2ccccc2N2CCOCC2)c1 (centres undefined)	?	?	?	?	-15%	16µM*
CCN(CC)c1ccc2cc(NC(=O)CCC(=O)O)c(=O)oc2c1	i	-3%	nt	i	7.9µM*	0%
Cc1ccccc1Cn1c(=O)n(Cc2ccc(Cl)cc2)c(=O)c2cccnc21	i	nt	i	i	-6%	nt
CCOC(=O)c1cc(-c2ccccc2)nn1Cc1ccccc1	i	nt	i	i	49%	nt
COc1ccc(NC(=S)Nc2ccc3nsnc3c2)cc1	18µM*	-25%	nt	i	9%	?
Cn1cc(C(=O)[C@@H]2CCc3nc[nH]c3C2)c2ccccc21	nt	nt	i	nt	-9%	nt
COC(=O)c1c(C)oc2ccc(N(C(=O)c3ccncc3)S(=O)(=O)c3ccc(C)cc3C)cc12	?	23µM*	i	?	?	?
CCCN1CCN(CCCNC(=O)c2cc3c(s2)-c2c(C)cccc2OC3)CC1	i	23µM*	?	?	?	18µM*
COc1cc(/C=C2/CCc3ccccc3C2=O)cc(OC)c1OC	12µM*	-17%	i	?	-22%	-23%
O=[N+]([O-])c1ccc(C2=NN(CCO)C(=Nc3ccc(OC(F)(F)F)cc3)SC2)cc1	i	?	i	i	-20%	15µM*
COc1ccc(-c2ccc(=O)[nH]n2)cc1	1.8µM*	13%	i	i	1%	-2%
